According to PubChem BioAssay (NCI):
Compounds without any hit were thinned out: in the full panel of roughly 83,000, 20% have a hit.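 Method: cells in 96-well plates; compound added at one concentration; 48 h incubation; percent growth measured; values under 10 scored active.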 Active and inactive are the calls of the source.

Assays:
Assay in all cases: NCI-60 one-dose screen, 48 h (100 = growth as untreated, 0 = no growth, -100 = all killed)
Conditions in all cases: 10 µM unless noted
NCI-H23 lung = test system: NCI-H23 lung
NCI-H226 lung = test system: NCI-H226 lung
NCI-H322M lung = test system: NCI-H322M lung
HOP-62 NSCLC = test system: HOP-62 NSCLC
NCI-H460 lung = test system: NCI-H460 lung
NCI-H522 lung = test system: NCI-H522 lung
A549/ATCC NSCLC = test system: A549/ATCC NSCLC
786-0 renal = test system: 786-0 renal
COLO 205 colon = test system: COLO 205 colon
DU-145 prostate = test system: DU-145 prostate
K-562 leukemia = test system: K-562 leukemia
MALME-3M melanoma = test system: MALME-3M melanoma
MDA-MB-231 breast = test system: MDA-MB-231 breast
RXF 393 renal = test system: RXF 393 renal
SF-268 CNS = test system: SF-268 CNS
SF-295 CNS = test system: SF-295 CNS
SF-539 CNS = test system: SF-539 CNS
UACC-257 melanoma = test system: UACC-257 melanoma
M14 melanoma = test system: M14 melanoma

Measured: growth

CC(=O)Cc1ccccn1
inactive: NCI-H23 lung 104% | NCI-H226 lung 98% | NCI-H322M lung 110% | HOP-62 NSCLC 108% | NCI-H460 lung 105% | NCI-H522 lung 92.5% | A549/ATCC NSCLC 104% | 786-0 renal 101% | COLO 205 colon 133% | DU-145 prostate 107% | K-562 leukemia 100% | MALME-3M melanoma 106% | MDA-MB-231 breast 105% | RXF 393 renal 119% | SF-268 CNS 98.7% | SF-295 CNS 84.1% | SF-539 CNS 99.7% | UACC-257 melanoma 103% | M14 melanoma 102%

COc1cc(NCCC2CCCCN2)c2ncccc2c1OC (configuration not stated)
active: NCI-H522 lung -7.89%
inactive: NCI-H23 lung 49.1% | NCI-H226 lung 117% | NCI-H322M lung 116% | HOP-62 NSCLC 102% | NCI-H460 lung 80.3% | A549/ATCC NSCLC 82.1% | 786-0 renal 90.1% | COLO 205 colon 78.1% | DU-145 prostate 87.5% | K-562 leukemia 64.7% | MALME-3M melanoma 134% | MDA-MB-231 breast 74.2% | RXF 393 renal 111% | SF-268 CNS 92.9% | SF-295 CNS 110% | SF-539 CNS 92% | UACC-257 melanoma 66.3% | M14 melanoma 92.1%

ClCc1c(Cl)c(Cl)c(Cl)c(CCl)c1Cl
inactive: NCI-H23 lung 82.8% | NCI-H226 lung 35% | NCI-H322M lung 94% | NCI-H460 lung 73.8% | A549/ATCC NSCLC 94.9% | 786-0 renal 76.3% | DU-145 prostate 14.8% | MDA-MB-231 breast 47.8% | SF-268 CNS 33.5% | SF-295 CNS 97.5% | SF-539 CNS 97.6% | UACC-257 melanoma 19.9% | M14 melanoma 35.5%
active: HOP-62 NSCLC -28.8% | NCI-H522 lung -64.6% | COLO 205 colon -87.4% | K-562 leukemia -20.8% | MALME-3M melanoma -40.3% | RXF 393 renal -75.9%

CCN(CC)c1ccc2c(cc1=O)[C@@H](NC(C)=O)CCc1cc(OC)c(OC)c(OC)c1-2
inactive: NCI-H23 lung 49.5% | NCI-H226 lung 51% | NCI-H322M lung 30.9% | HOP-62 NSCLC 30.9% | A549/ATCC NSCLC 13.2% | 786-0 renal 15.6% | MALME-3M melanoma 99% | MDA-MB-231 breast 15.1% | RXF 393 renal 58.8% | SF-268 CNS 24.4% | SF-295 CNS 11.3% | UACC-257 melanoma 63.1%
active: NCI-H460 lung 3.44% | NCI-H522 lung -38.8% | COLO 205 colon -62.8% | DU-145 prostate -10.2% | K-562 leukemia 0.286% | SF-539 CNS -3.76% | M14 melanoma -0.777%

Clc1ccccc1CNc1c2ccccc2nc2ccccc12
inactive: NCI-H23 lung 21.6% | NCI-H226 lung 38.9% | NCI-H322M lung 27% | HOP-62 NSCLC 40.9% | NCI-H522 lung 28.5% | A549/ATCC NSCLC 19.2% | 786-0 renal 24.5% | DU-145 prostate 31.8% | MALME-3M melanoma 19% | MDA-MB-231 breast 29% | RXF 393 renal 15% | SF-268 CNS 46.6% | SF-295 CNS 21.7% | UACC-257 melanoma 44.3% | M14 melanoma 18.1%
active: NCI-H460 lung 8.83% | COLO 205 colon 0.525% | K-562 leukemia 5.33% | SF-539 CNS 6.15%

CNC(=O)c1c(NC(=O)c2ccc(C(C)C)cc2)sc2c1CCC(=O)C2
active: NCI-H23 lung -1.47% | NCI-H226 lung -24.5% | NCI-H460 lung 7.34% | NCI-H522 lung -26.3% | COLO 205 colon -70.3% | K-562 leukemia 1.86% | MALME-3M melanoma -45.3% | MDA-MB-231 breast -55.9% | RXF 393 renal -32.9% | SF-295 CNS -29.4% | SF-539 CNS -63.7% | UACC-257 melanoma 1.16% | M14 melanoma -39.4%
inactive: NCI-H322M lung 17.6% | HOP-62 NSCLC 12% | A549/ATCC NSCLC 15.9% | 786-0 renal 13% | DU-145 prostate 23.4% | SF-268 CNS 15.3%

COc1cccc(NC(=O)OC(C)C)c1
inactive: NCI-H23 lung 98.7% | NCI-H226 lung 107% | NCI-H322M lung 99% | HOP-62 NSCLC 103% | NCI-H460 lung 105% | NCI-H522 lung 90.9% | A549/ATCC NSCLC 94.7% | 786-0 renal 104% | COLO 205 colon 103% | DU-145 prostate 103% | K-562 leukemia 88.1% | MALME-3M melanoma 94.5% | MDA-MB-231 breast 116% | RXF 393 renal 109% | SF-268 CNS 108% | SF-295 CNS 108% | SF-539 CNS 106% | UACC-257 melanoma 108% | M14 melanoma 112%

N=C(N)c1ccc(NCCNc2ccc(C(=N)N)cc2)cc1
inactive: NCI-H23 lung 85.9% | NCI-H226 lung 62.6% | NCI-H322M lung 95.5% | HOP-62 NSCLC 121% | NCI-H460 lung 50.3% | NCI-H522 lung 92.9% | A549/ATCC NSCLC 42.2% | 786-0 renal 117% | COLO 205 colon 142% | DU-145 prostate 106% | K-562 leukemia 82.1% | MALME-3M melanoma 100% | MDA-MB-231 breast 87.3% | RXF 393 renal 98.3% | SF-268 CNS 113% | SF-295 CNS 66.3% | SF-539 CNS 84.7% | UACC-257 melanoma 62.3% | M14 melanoma 125%
